# Reference: PubChem BioAssay (Tox21)
# Values joined by “and” are separate entries in the source; they are usually repeats but may differ in a detail not shown here. Identical values can stand only once. Results filed as inconclusive are left out. Entries that show only a call come without a potency. The source holds several records for some structures; these can differ, active in one and inactive in another. Active and inactive are the calls of the source. Calls follow the shape of the dose curve; as a rule, active = well fitted activation curve with a large enough effect in the signal ratio in the repeat runs (not every such curve was filed as active); inconclusive = weak or mixed curves, or effect the other way; inactive = no such curve, though single readings can be large or run the other way; the % refers to the signal ratio.
# Test: qHTS assay for small molecule agonists of the antioxidant response element (ARE) signaling pathway (AID 743202)
# Conditions: HepG2 ARE-bla reporter, beta-lactamase FRET, 16 h; series mostly up to 73.3 µM; activation: at the top concentration
# Text: U.S. Tox21 Program National Center for Advancing Translational Sciences [NCATS] NIH Chemical Genomics Center [NCGC] U.S. Environmental Protection Agency [EPA] National Institutes of Environmental Health Sciences [NIEHS] National Toxicology Program [NTP] U.S. Food and Drug Administration [FDA] Tox21 Assay Overview: Oxidative stress has been implicated in the pathogenesis of a variety of diseases ranging from cancer to neurodegeneration. The antioxidant response element (ARE) signaling pathway plays an important role in the amelioration of oxidative stress. The CellSensor ARE-bla HepG2 cell line (Invitrogen) can be used for analyzing the Nrf2/antioxidant response signaling pathway. Nrf2 (NF-E2-related factor 2) and Nrf1 are transcription factors that bind to AREs and activate these genes. The CellSensor ARE-bla Hep G2 cell line contains a beta-lactamase reporter gene under control of the Antioxidant Response Element (ARE) stably integrated into HepG2 cells. The activation of the report gene under culture conditions can be detected by fluorescence intensity. This cell line has been used to screen the Tox21 10K compound library to identify agonists that induce oxidative stress.
# Tox21 Assay Protocol Summary: The ARE-bla cells were dispensed at 2,000 cells/5 ul/well in 1536-well black wall/clear bottom plates using a Multidrop dispenser. After the assay plates were incubated at a 37 C/5% CO2 incubator for 5 hours, 23 nL of compounds dissolved in DMSO, positive controls or DMSO only was transferred to the assay plate by a pin tool. The plates were incubated at 37 C for 16 hours. After 1 uL of LiveBLAzer B/G FRET substrate was added using a Flying Reagent Dispenser, the plates were incubated at room temperature for 2 hours, and fluorescence intensity was measured by an Envision plate reader.
# Potency is read from the fitted curve at half-maximal effect.
SMILES,Potency,activation
COC(=O)Nc1nc2ccc(S(=O)c3ccccc3)cc2[nH]1 (stereo not given),inactive,
CC(C)=CCCC(C)CCO (stereo not given),,3.94% (inactive)
CCCCCCCCCCCO,,3.17% [at 94.8 µM] (inactive)
OCCO,inactive,
CN(C)C(=N)N=C(N)N,,-5.1% (inactive)
CC(=O)CC/C=C(\C)CCC=C(C)C,,0.0888% [at 94.8 µM] (inactive)
O=C(Nc1ccc([N+](=O)[O-])cc1Cl)c1cc(Cl)ccc1O,,-23.7% [at 34.3 µM] (inactive)
Nc1ccc(Cl)cc1Cl,inactive,
Nc1ccc(S(=O)(=O)Nc2cnc3ccccc3n2)cc1,inactive,
COc1ccccc1/C=C/C=O,inactive,
C=C(C)C1CC=C(C)CC1 (stereo not given),,-6.36% (inactive)
CN(C)CCN(Cc1cccs1)c1ccccn1,,-13% (inactive)
CC(C(=O)O)c1cccc(C(=O)c2ccccc2)c1 (stereo not given),inactive,
O=S(=O)(O)c1ccc(O)cc1,inactive,
O=C(c1ccccc1)c1ccc(O)cc1O,30.6 µM (active),
OC[C@H]1O[C@@H]2O[C@H]3[C@H](O)[C@@H](O)[C@@H](O[C@H]4[C@H](O)[C@@H](O)[C@@H](O[C@H]5[C@H](O)[C@@H](O)[C@@H](O[C@H]6[C@H](O)[C@@H](O)[C@@H](O[C@H]7[C@H](O)[C@@H](O)[C@@H](O[C@H]8[C@H](O)[C@@H](O)[C@@H](O[C@H]1[C@H](O)[C@H]2O)O[C@@H]8CO)O[C@@H]7CO)O[C@@H]6CO)O[C@@H]5CO)O[C@@H]4CO)O[C@@H]3CO,inactive,
Cc1ccc2c(n1)Oc1ccc(C(C)C(=O)OCC(=O)N(C)C)cc1C2 (stereo not given),inactive,
NC=O,inactive,
CC(C)CC(C)(O)C#CC(C)(O)CC(C)C (stereo not given),inactive,
O=CCCCC=O,52.5 µM (active) and inactive,

SMILES,Potency,activation
O=C(O)c1ccccc1Nc1cccc(C(F)(F)F)c1,54.5 µM (active),
c1ccc2c(c1)c1cccc3ccc4cccc2c4c31,60.7 µM (active),
CC(C)=CCC/C(C)=C\CO,inactive,
CCCCC(CC)COC(=O)c1ccc(N(C)C)cc1 (stereo not given),inactive,
O=C(OCc1ccccc1)c1ccccc1O,inactive,
COC(=O)c1ccccc1,inactive,
COc1ccc(C(=O)CC(=O)c2ccc(C(C)(C)C)cc2)cc1,inactive,
CC(CCC(=O)O)(c1ccc(O)cc1)c1ccc(O)cc1,inactive,
CC(=O)C1(C)CC2=C(CCCC2(C)C)CC1C (stereo not given),inactive,
Nc1ncn([C@@H]2O[C@H](CO)[C@@H](O)[C@H]2O)c(=O)n1,1.54 µM (active) and 2.66 µM (active),
C/C=C/C(=O)O,inactive,
CCC(C)OC(=O)c1ccc(O)cc1 (stereo not given),,-2.07% [at 94.8 µM] (inactive)
S=C(NC1CCCCC1)NC1CCCCC1,34.4 µM (active),
c1ccc2c(c1)Oc1ccccc1S2,,17.1% (inactive)
Cc1ncc[nH]1,inactive,
c1cc(N(CC2CO2)CC2CO2)ccc1OCC1CO1 (stereo not given),27.3 µM (active) and 19.3 µM (active),
Cn1cnc([N+](=O)[O-])c1Sc1ncnc2nc[nH]c12,8.41 µM (active),
Cc1[nH]c(=O)c(C#N)cc1-c1ccncc1,,-2.39% (inactive)
CN(C)c1nc(N(C)C)nc(N(C)C)n1,inactive,
COC(=O)CCC(=O)OC,inactive,
